PubChem BioAssay (NCATS)
Results filed as inconclusive are left out. Active and inactive are the calls of the source. Calls follow the shape of the dose curve; as a rule, active = well fitted curve in either direction with a large enough effect (not every such curve was filed as active); inconclusive = small, poorly fitted or top-dose-only effect, or another doubt; inactive = flat fitted curve, though single readings scatter.

Test: AP1 Signaling Pathway (AID 357)
Conditions: ME-180 (cervical carcinoma) AP-1-bla reporter, EGF-induced, beta-lactamase ratio, 5 h; at 17.2 µM (top of the series) unless noted
How it was run: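 AP-1-bla ME-180 cells, Opti-MEM + 0.5% dialyzed FBS, plated overnight 37 °C. Cpd titration + EC50 EGF, 5 h 37 °C. CCF4 2.5 h RT; ex 405, em 460/530 ratio → %activity, AC50.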
% is scaled to controls: 0 for no effect and ±100 for the full control effect.

SMILES | activity change, negative = inhibition
O=C(COc1ccc2ccccc2c1)N1CCN(C2CCN(Cc3ccccc3)CC2)CC1 | 9.29% (inactive)
Cc1c(N=Cc2c(O)n(Cc3ccco3)c(=O)[nH]c2=O)c(=O)n(-c2ccccc2)n1C | -3.26% (inactive)
CCOc1ccccc1-n1c(O)c(C=Nc2c(C)n(C)n(-c3ccccc3)c2=O)c(=O)[nH]c1=O | -0.373% (inactive)
CC1(C)NCCN2C(=O)CSC21 (stereo not given) | 17.6% (inactive)
OC(c1ccc(F)cc1)C(c1ccccc1)N1CCOCC1 (stereo not given) | -21.7% (inactive)
CC(C)[C@H]1C(=O)N2CCC[C@H]2[C@]2(O)O[C@](NC(=O)[C@@H]3C=C4c5cccc6[nH]cc(c56)C[C@H]4N(C)C3)(C(C)C)C(=O)N12 | -19% (inactive)
CCN(CC)c1ccc(N=Cc2c(O)n(-c3ccccc3C)c(=O)[nH]c2=O)cc1 | -21.6% (inactive)
CC(C)(C)OC(=O)c1c(N)n(Cc2ccco2)c2nc3ccccc3nc12 | -26.4% (inactive)
CCOc1ccccc1-n1c(O)c(C=Nc2ccc(N(CC)CC)cc2)c(=O)[nH]c1=O | 3.1% (inactive)
CCCCc1nc(N2CCNCC2)c(C#N)c2c1CSC(C)(C)C2 | 3.85% (inactive)
Cc1c(N=Cc2c(O)n(CCc3ccccc3)c(=O)[nH]c2=O)c(=O)n(-c2ccccc2)n1C | -11.1% (inactive)
CCCCOCCCn1c(N)c(C(=O)OCCOC)c2nc3ccccc3nc21 | -2.11% (inactive)
CCCCCCn1c(O)c(C=NC2CCN(Cc3ccccc3)CC2)c(=O)[nH]c1=O | -7.92% (inactive)
C=CCOC(=O)C1=C(C)OC(N)=C(C#N)[C@@]12C(=O)N(CC(N)=O)c1ccccc12 | 6.24% (inactive)
O=P(c1ccccc1)(c1ccccc1)N1CCCCC1 | -9.35% (inactive)
CCCN(CC#CCO)CCC | -3.1% (inactive)
CCCCSP1(=S)NCCCO1 (stereo not given) | 2.22% (inactive)
CCc1nc(N2CCNCC2)c(C#N)c2c1CSC(C)(C)C2 | -1.4% (inactive)
CCCSP1(=S)NCCCO1 (stereo not given) | 32.4% (inactive)
CC(C)Cc1[nH]c(=O)c(C#N)c2c1CCC2 | 8.3% (inactive)

SMILES | activity change, negative = inhibition
O=C1C2CCN(CC2)[C@@H]1Cc1ccc2ccccc2c1O | 6.63% (inactive)
COc1cccc(CN2CCN(C(=O)COc3ccc4ccccc4c3)CC2)c1 | 2% (inactive)
CCOC(=O)[C@@]1(C#N)[C@@H]2C=CC(C(N)=O)=CN2[C@@H](C(N)=O)[C@@H]1c1cccc(Cl)c1 | -3.06% (inactive)
c1ccc(Cn2ccnc2)cc1 | 3.97% (inactive)
CC(=NCCO)c1c(O)n(C)c(=O)n(C)c1=O | 9.85% (inactive)
CN(C)CCc1nn[nH]n1 | 1.85% (inactive)
O=c1[nH]c(=O)n(CCc2ccccc2)c(O)c1C=NCCN1CCNCC1 | 17.3% (inactive)
CCOCCN1CCC(OC(C)=O)C(C)C1 (stereo not given) | -2.51% (inactive)
Cc1ccc2c(c1)[C@@H]1CN(C)CC[C@@H]1N2C(=O)Nc1cccc(C(F)(F)F)c1 | 28.8% (inactive)
CN1C(=O)CN=C(c2ccc(Cl)cc2)c2cc(Cl)ccc21 | 10.4% (inactive)
CCN(CC)CCCC(C)N=C(c1ccccc1)c1c(O)n(C)c(=O)n(C)c1=O (stereo not given) | -17.7% (inactive)
CCC(=NCCOc1ccc(Cl)cc1)c1c(O)n(C)c(=O)n(C)c1=O | -1.65% (inactive)
O=c1[nH]c(=O)n(Cc2ccco2)c(O)c1C=NCc1ccc2c(c1)OCO2 | -17.4% (inactive)
C[N+]1(C)[C@@H]2CC(OC(=O)[C@@H](CO)c3ccccc3)C[C@@H]1[C@H]1O[C@H]12 (stereo not given in full) | 0.541% [at 7.69 µM] (inactive)
CCOC(=O)c1cc(C)n(CCc2cnc[nH]2)c1C | 3.65% (inactive)
NCC1(c2ccc3c(c2)OCCO3)CCCC1 | 3.9% (inactive)
Cn1c(O)c(C=NC2CCN(Cc3ccccc3)CC2)c(=O)n(C)c1=O | -11.6% (inactive)
C[C@H]1CCC/C=C/C2C[C@H](O)CC2[C@H](O)/C=C/C(=O)O1 (stereo not given in full) | 5.62% (inactive)
O=c1[nH]c(=O)n(CCc2ccccc2)c(O)c1C=NCCCn1ccnc1 | -11% (inactive)
CCC(=NCCN1CCCCC1)c1c(O)n(C)c(=O)n(C)c1=O | 9.93% (inactive)
